For 36 compounds, outcome and AC50 results are on record in PubChem BioAssay (EPA / NIEHS).

Several values for one entry are separate records, joined by “and”; a condition that tells them apart may be missing. Equal values may be shown once. A structure can be active in one record and inactive in another. Activity calls are given as the source filed them. How the source made its calls: active means hit-call score of the fitted dose curve at least 0.9, where 1 is the maximum; inactive means score below 0.9.

Read-out in the experiment: TIMP metallopeptidase inhibitor 1 (TIMP1), TIMP1 (gene 7076)
Nature of the experiment: BSK_hDFCGF_TIMP1: BioMAP Diversity Plus: hDFCGF Assay for TIMP metallopeptidase inhibitor 1 (TIMP1) Biomarker Activity (AID 2283062). To be noted: primary human foreskin fibroblasts; actives raise or lower the signal. The procedure: BSK_hDFCGF is a cell-based, multiplexed-readout assay that uses foreskin fibroblast, a human skin primary cell, with measurements taken at 24 hours after chemical dosing in a 96-well plate.BSK_hDFCGF_TIMP1 is an assay component measured in the BSK_hDFCGF assay. It measures TIMP-1 antibody related to regulation of gene expression using ELISA technology.Data from the assay component BSK_hDFCGF_TIMP1 was analyzed into 1 assay endpoint. This assay endpoint, BSK_hDFCGF_TIMP1, was analyzed with bidirectional fitting relative to DMSO as the negative control and baseline of activity. Using a type of binding reporter, gain or loss-of-signal activity can be used to understand changes in the signaling as they relate to the gene TIMP1. Furthermore, this assay endpoint can be referred to as a primary readout, because this assay has produced multiple assay endpoints where this one serves a signaling function. To generalize the intended target to other relatable targets, this assay endpoint is annotated to the protease inhibitor intended target family, where the subfamily is metalloproteinase inhibitor.
The levels of cell surface (or secreted, indicated by the prefix "s") biomarker endpoints were measured by ELISA. Overt cytotoxicity to cells in confluent adherent cultures (all systems other than the BT system) was assessed by measuring total protein levels using sulforhodamine B (SRB) staining in parallel cultures at the time of biomarker measurements, indicated as SRB endpoints. For proliferation assays for adherent cell types, individual cell types are cultured at sub-confluence and relative cell numbers quantified by SRB staining at time points optimized for each system (48 h: 3C and CASM3C systems; 72 h: BT and HDF3CGF systems; 96 h: SAg system). SRB was performed by staining cells with 0.1% SRB after fixation with 10% TCA and reading wells at 560 nm.Viability and proliferation of PBMC (T cells) was quantified by Alamar Blue reduction for the SAg and BT systems. For PBMC viability (referred to as PBMC Cytotoxicity within the assay endpoint names), cells were plated (75,000/well in a 96-well plate) and then chemical samples added for 1 h before addition of activators, SEB and TSST-1 (20 ng/mL final concentration each). Cells were incubated for 90 h. Then, Alamar Blue (20 uL/well) (Invitrogen, Cat DAL1100) was added for 6 h, and the plates were read with a fluorescence microplate reader at 546/580 nm (excitation/emission). For PBMC proliferation, cells were plated and activated as above but incubated for only 16 h prior to addition of Alamar Blue. Plates were read after 6 h.
Regarding `N#[N+]c1ccc2c(S(=O)(=O)[O-])cccc2c1O`, the outcome was inactive.

Turning to `O=C(c1ccc(O)cc1)c1ccc(O)cc1O`, the result was inactive.

Take `CC(C)C(=O)C(C)C`: the outcome was inactive. Still for that read-out and setting: then `CCCCNc1ccc(NCCCC)c2c1C(=O)c1ccccc1C2=O`, with “inactive”; and `S=C(NC1CCCCC1)NC1CCCCC1`, with “inactive”. Take `C/C=C\C/C=C/CCCCCCCCOC(C)=O`: the AC50 – broadly, the midpoint of the concentration-response curve, whichever way the signal moves – was 30.4 µM (active). As for `C=C[Si](OC(C)=O)(OC(C)=O)OC(C)=O`, the result was inactive.

Regarding `C#CC1(O)CC[C@H]2[C@@H]3CCC4=CCCC[C@@H]4[C@H]3CC[C@@]21C` (some centres not stated), the half-maximal activity concentration (AC50) was 33 µM (active). As to `O=C1CCCN1CCO`, the outcome was inactive.

Take `CCCCC(CC)COCC1CO1` (configuration not stated): the result was inactive.

With `CC1OC1C1CCC2(C)OC2C1` (configuration not stated), the result was inactive. The same measure, in the same setting: then `C=CCOCC(O)CCl` (configuration not stated), with “inactive”. Still for that read-out and setting: under `O=C(Nc1ccccc1SSc1ccccc1NC(=O)c1ccccc1)c1ccccc1` stands “inactive”. Take `O=C(Cl)c1cc(C(=O)Cl)cc(C(=O)Cl)c1`: the AC50 is 13.7 µM (active). For the compound `COc1ccc2nc(N)sc2c1`, the outcome was inactive.

Regarding `O=c1c2ccccc2oc2ccccc12`, the outcome was inactive. Consider `CN1C(=O)N(C)C(O)C1O` (configuration not stated), for which the outcome was inactive. As for `COCc1c(C(C)C)nc(C(C)C)c(/C=C/[C@@H](O)C[C@@H](O)CC(=O)O)c1-c1ccc(F)cc1`, the result was inactive. Regarding `Nc1ccc(N)c(Cl)c1`, the concentration at half-maximal activity (AC50) was 34.2 µM (active) and the outcome was inactive. Regarding `c1ccc(-c2ccccn2)nc1`, the outcome was inactive. For the compound `CC(C)(c1cc(Br)c(OCCO)c(Br)c1)c1cc(Br)c(OCCO)c(Br)c1`, the AC50 is 25.4 µM (active). For the compound `CCCCCCCCCCCCCCCC[N+](C)(C)CC`, the AC50 is 1.89 µM (active). For `CO[Si](OC)(OC)c1ccccc1`, the result was inactive.

For the compound `CCOc1nc(F)cc2nc(S(=O)(=O)Nc3c(Cl)cccc3C(=O)OC)nn12`, the result was inactive. Turning to `c1ccc2c(c1)ccc1cc3c(ccc4ccccc43)cc12`, the result was inactive. Consider `CCCCC/C=C\C/C=C\CCCCCCCC(=O)OC`, for which the concentration at half-maximal activity (AC50) is 29.3 µM (active).

Take `CCOC(=O)c1ccccc1C(=C1C=C(Br)C(=O)C(Br)=C1)c1cc(Br)c(O)c(Br)c1`: the half-maximal activity concentration (AC50) was 3.75 µM (active) and 3.67 µM (active).

Regarding `O=Nc1ccc(O)cc1`, the result was inactive. Still for that read-out and setting: then `CCO[Si](C)(OCC)OCC`, with “inactive”. Regarding `C=CC=CC=CCCCCC`, the result was inactive. As to `CCCCCCCCc1ccc(Nc2ccc(CCCCCCCC)cc2)cc1`, the result was inactive. `CCCCC(CC)COC(=O)c1ccccc1O` (configuration not stated): the AC50 was 12.8 µM (active). Regarding `CCO[Si](CCCN=C=O)(OCC)OCC`, the result was inactive. On to `C=CC(=O)OCC(Br)CBr` (configuration not stated), for which the half-maximal activity concentration (AC50) was 11.9 µM (active).

On to `C=CCOc1c(Br)cc(Br)cc1Br`, for which the concentration at half-maximal activity (AC50) was 8.19 µM (active). As to `c1ccc2c(c1)ccc1ncccc12`, the outcome was inactive.
